Experimental data as given in PubChem BioAssay (NCI).
This is part of a sample that, as a whole, favours compounds with a hit. Of some 83,000 tested, about 20% had one in any assay.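 Results are percent growth after 48 hours of single-concentration exposure. 100 means growth as in untreated cells, lower positive values show inhibition; negative values down to -100 show cell death.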 A number with no mark means an inactive call. Calls of active or inactive are those of the source. The calls were made as follows: active = growth percent below 10; inactive = the rest.

What was measured:
Assay in all cases: NCI-60 one-dose screen, 48 h (100 = growth as untreated, 0 = no growth, -100 = all killed)
Details in all cases: 10 µM unless noted
[1] = tested on: SK-MEL-2 melanoma
[2] = tested on: EKVX NSCLC
[3] = tested on: SN12C renal
[4] = tested on: UO-31 renal
[5] = tested on: TK-10 renal
[6] = tested on: ACHN renal
[7] = tested on: A498 renal
[8] = tested on: CCRF-CEM leukemia
[9] = tested on: MOLT-4 leukemia
[10] = tested on: CAKI-1 renal

Structure (SMILES)	growth [1]	growth [2]	growth [3]	growth [4]	growth [5]	growth [6]	growth [7]	growth [8]	growth [9]	growth [10]
O=C1/C(=C\c2ccccn2)c2ccccc2N1c1c(Cl)cccc1Cl	48.8%	27.2%	18.1%	16.8%	52%	19.6%	21.3%	8.81% (active)	3.48% (active)	–
CNC1=CC(=O)c2c(C(=O)OC)c(C)[n+]([O-])c(C)c2C1=O	70.7%	84%	40%	90.7%	133%	74.4%	103%	81.6%	95.6%	74.4%
CN1C(=O)/C(=C2\SC(=Nc3ccccc3)N(Nc3ccccc3)C2=O)c2ccccc21	108%	101%	97.8%	61.4%	148%	95.3%	103%	103%	101%	–
O=C(/C=C/c1ccccc1)c1ccc(Nc2nc(Nc3ccc(F)cc3)nc(Nc3ccc(Cl)cc3)n2)cc1	92%	79.2%	99.6%	82%	106%	93.1%	94.5%	26.3%	83.6%	87.4%
CCN(CC)CCCN1C(=O)c2c(c(C)c3c(oc4ccc(OC)cc43)c2C)C1=O	108%	105%	100%	64.5%	110%	42.8%	99.1%	93.9%	96.4%	–
Cc1nc2c(=O)nc3s/c(=C\c4ccco4)c(=O)n3c2nc1C	109%	91.8%	97.8%	73.1%	92.9%	99.2%	50.9%	108%	106%	–
C[n+]1ccc(CCc2c[nH]c3ccccc23)cc1	81.7%	53.9%	93.7%	76.7%	81.2%	90.9%	71.9%	101%	90.5%	92.6%
O=C1/C(=C/c2ccccn2)NC(=S)N1c1ccccc1Cl	119%	75%	58.1%	36.4%	79.9%	53.3%	89.5%	9.35% (active)	33.4%	–
O=C(Nc1ncccc1OCc1ccccc1)NC1CCCCCC1	91.9%	88.2%	78.6%	85.1%	94%	93.4%	101%	77.5%	78.7%	–
O=c1cc(-c2ccccc2)[nH]c2ncc(-c3ccc(F)cc3)n12	74.2%	87.8%	88.5%	69.2%	105%	88.3%	59%	56.3%	39.9%	–
O=C1c2ccccc2C(=O)c2c1c(C(=O)NCc1ccccc1)c1ccccn21	87.8%	105%	107%	89.8%	97.2%	103%	95.6%	90.2%	96.3%	–
C=C(C)[C@@H]1CC[C@]2(C(N)=O)CC[C@]3(C)[C@H](CC[C@@H]4[C@@]5(C)CC[C@H](OCCC#N)C(C)(C)[C@@H]5CC[C@]43C)[C@@H]12	92.5%	90.4%	78.5%	75.8%	117%	74.1%	116%	78.9%	70%	64.5%
COc1cc(OC)cc(-c2ccc(-c3ccc(C(=N)N)o3)o2)c1	88.1%	85.2%	53%	67.3%	83.7%	72.6%	68.5%	48.3%	31.4%	–
Fc1cc(Nc2ccc3c(OCCCN4CCOCC4)cccc3n2)ccc1Cl	88.8%	39.9%	62.6%	33.3%	66.1%	52.6%	54.4%	29.2%	3.8% (active)	54.8%
CC1(C)CC(=O)c2c(nn(-c3ccc(Br)cc3)c2-c2cn(-c3ccccc3)nc2-c2cccnc2)C1	98.1%	92.5%	92.7%	65.4%	140%	93.4%	98.5%	94.4%	81.5%	66.5%
O=C(Nc1cnc(Nc2ccc(N3CCOCC3)nc2)nc1Oc1ccc(C(F)(F)F)cc1)c1ccncc1	94.8%	100%	85%	98.4%	107%	98.9%	95.8%	90.8%	101%	–
CCS/C(Nc1ccccc1)=C(\C#N)C(=O)Nc1ccc(OC)cc1	-0.335% (active)	52.4%	37.8%	50%	47.7%	51.9%	22.7%	8.29% (active)	10.1%	–
Nc1c(C(=O)Nc2cccc(Cl)c2)sc2nc3c(cc12)CCCC3	86.6%	94.8%	97.6%	90.3%	85.1%	94.4%	87.6%	87.1%	84.8%	–
N#CC1=C(N)Oc2ccc3ccccc3c2C1c1ccc([N+](=O)[O-])cc1 (stereo not given)	93.9%	65.8%	90.4%	51.1%	156%	76.8%	84.8%	63.7%	68.6%	–
C=C1C(=O)O[C@H]2[C@H]1CC/C(CNC(=O)c1c[nH]c3ccc(F)cc13)=C\CC[C@@]1(C)O[C@@H]21	45.1%	60.3%	47.5%	-79.2% (active)	-51.7% (active)	-18% (active)	15.4%	-21% (active)	-39.7% (active)	–
CCN(CC)CCCN1C(=O)c2c(c(C)c3c(oc4ccc(O)cc43)c2C)C1=O	94.7%	101%	63.4%	63.7%	-27.4% (active)	25.9%	94.8%	-19.7% (active)	83.2%	–
C/C=C(\C)C(=O)N[C@H]1C(O)C[C@]2(C)C3CC[C@@]4(C)C(CC[C@@H]4C(C)N(C)C)C3CCC2C1O (stereo not given in full)	117%	66%	68.1%	-0.798% (active)	109%	60.4%	92.9%	14.6%	17%	–
CCCn1nc(C(=O)N(C)Cc2ccccc2)c2c1CCC(N1CCc3ccccc31)C2 (stereo not given)	106%	95.2%	98.9%	81.4%	105%	96%	95.9%	96.6%	89.9%	–
COC(=O)c1c2c(c(C)[n+]([O-])c1C)C(=O)C(NCc1cccc(Cl)c1)=CC2=O	33.7%	46.2%	0.796% (active)	–	73.5%	26.6%	106%	17.5%	-12.6% (active)	42.2%
Cc1c2cccnc2c(C)c2c1c1cc(CO)ccc1n2C	29.9%	20.3%	14.7%	–	26.7%	13.9%	-81.1% (active)	29.9%	22.9%	7.09% (active)
COc1ccc2c(c1)c(-c1nc(-c3c[nH]c4ncccc34)cs1)cn2CCCN1CCOCC1	11.4%	57.8%	52.7%	11.9%	51.5%	14.5%	27.8%	13.1%	-1.04% (active)	–
